Screening results deposited in PubChem by The Scripps Research Institute Molecular Screening Center.
PAFAH1B2 FP inh = PAFAH1B2 (human) inhibition | P68402 | recombinant PAFAH1B2, FP-rhodamine activity probe, fluorescence polarization | inhibition, % at 3.39 µM | hit rate 1.2% among 340,000 | AID 492953;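 active means inhibition above the mean of all tested compounds plus 3 SD, cut at about 24% in these data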;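 further: 0% = enzyme with DMSO and 100% = wells lacking PAFAH1B2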
Fam108B counter = Fam108B inhibition, counter-screen for RBBP9 inhibitors. inhibition, % at 9.51 µM. hit rate 0.33% among 300,000. recombinant Fam108B, FP-Rh probe fluorescence polarization. AID 1947;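 active means inhibition above the screen mean inhibition plus 3 SD, computed separately per campaign, cut at about 18% in these data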;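 further: inhibitors lower polarization as less probe binds the enzyme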
pPAFAH FP inh = pPAFAH (human) enzyme inhibition; inhibition, % at 3.39 µM; hit rate 1.5% among 330,000; AID 463082; Q13093; recombinant pPAFAH, FP-rhodamine probe fluorescence polarization;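 active means inhibition above the mean inhibition across the screen plus 3 SD, cut at about 25% in these data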;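 further: inhibitors block binding of the rhodamine activity-based probe so polarization drops; 0% = enzyme with DMSO and 100% = wells lacking pPAFAH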
PME-1 inh = PME-1 (human) inhibition | recombinant PME-1, FP-Rh probe fluorescence polarization | inhibition, % at 5.9 µM | hit rate 0.53% among 320,000;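 active means inhibition above the campaign mean of all compounds plus 3 SD, cut at about 26% in these data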;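 further: competitive labeling of PME-1 active site by serine hydrolase directed probe; 0% = PME-1 with DMSO and 100% = wells lacking PME-1 enzyme; inhibitors block probe labeling so polarization falls and inhibition rises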
Target sequence (Q9Y570 whole entry, looked up): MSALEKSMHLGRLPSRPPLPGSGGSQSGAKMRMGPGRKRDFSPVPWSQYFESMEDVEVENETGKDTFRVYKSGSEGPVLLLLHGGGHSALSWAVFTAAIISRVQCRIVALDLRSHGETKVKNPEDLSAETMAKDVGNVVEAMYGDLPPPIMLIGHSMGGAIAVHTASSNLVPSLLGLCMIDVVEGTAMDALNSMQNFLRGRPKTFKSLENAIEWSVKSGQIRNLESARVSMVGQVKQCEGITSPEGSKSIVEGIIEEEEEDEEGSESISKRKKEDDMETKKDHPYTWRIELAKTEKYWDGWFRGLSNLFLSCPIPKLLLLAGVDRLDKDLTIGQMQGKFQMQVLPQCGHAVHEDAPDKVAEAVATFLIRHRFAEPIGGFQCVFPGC
PAFAH2 inh = inhibitors of human PAFAH2; inhibition, % at 3.39 µM; AID 492956; Q99487; hit rate 0.99% among 340,000; recombinant PAFAH2, FP-rhodamine activity probe, fluorescence polarization;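 active means inhibition above the mean over all tested compounds plus 3 SD, cut at about 30% in these data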;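 further: inhibitors block probe labeling of enzyme so polarization drops; 0% = enzyme with DMSO and 100% = wells lacking PAFAH2 protein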
PAFAH1B3 FP inh = PAFAH1B3 (human) inhibition; Q15102; inhibition, % at 3.39 µM; hit rate 0.28% among 340,000; recombinant PAFAH1B3, FP-rhodamine probe, fluorescence polarization;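 active means inhibition above the screen-wide average of all tested compounds plus 3 SD, cut at about 25% in these data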;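 further: 0% = enzyme with DMSO only and 100% = wells lacking PAFAH1B3 protein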
Target sequence (Q15102 whole entry, looked up): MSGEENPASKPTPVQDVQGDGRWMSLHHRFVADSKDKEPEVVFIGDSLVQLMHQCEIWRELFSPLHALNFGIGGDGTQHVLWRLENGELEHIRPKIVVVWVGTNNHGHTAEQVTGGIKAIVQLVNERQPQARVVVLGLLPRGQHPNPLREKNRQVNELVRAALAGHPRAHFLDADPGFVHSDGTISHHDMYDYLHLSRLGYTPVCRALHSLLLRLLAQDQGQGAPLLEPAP
Starred values were filed as active, the others as inactive; . = not tested or not shown. An excerpt weighted towards active compounds, which were near 2.8% of everything screened.

SMILES	PAFAH1B2 FP inh	Fam108B counter	pPAFAH FP inh	PME-1 inh	PAFAH2 inh	PAFAH1B3 FP inh
CC1=C/C(=C(\c2ccc(O)c(C)c2)c2ccccc2S(=O)(=O)O)C=CC1=O	7	5	5	0	2	5
Cc1ccc(Nc2c([N+](=O)[O-])ccc3c2=NC2(CCCCC2)N=3)cc1	10	16	6	31*	22	21
CC(C)N(C(=O)CSc1nc2ccccc2n1-c1ccccc1)C(C)C	5	1	32*	-2	-5	-3
O=C(OC1CCOC1=O)C1CCN(S(=O)(=O)c2ccc(Cl)c(C(F)(F)F)c2)CC1 (stereo not drawn)	-3	-2	-2	0	0	-5
COc1cccc(C2c3[nH]c4ccccc4c3C[C@H]3C(=O)N(c4ccccc4C(=O)NCCCN4CCOCC4)C(=O)N23)c1 (stereo partly drawn)	3	-1	2	-3	5	2
CCN(CC)S(=O)(=O)c1cc(C(=O)OCC(=O)Nc2cccc(C)c2C)ccc1F	0	0	23	2	24	10
O=C(COc1ccccc1)NCC(=O)N1CCCCCC1	8	.	0	-8	1	8
O=C1[C@H]2[C@@H](c3ccc(F)cc3)N3C(=O)N(c4cccc(F)c4)C(=O)[C@@]3(Cc3ccc(Cl)cc3)[C@H]2C(=O)N1C1CCCCC1	-1	-7	5	-12	-8	-6
CC1CCC(C(=O)NC(C(=O)NCCc2ccc(S(N)(=O)=O)cc2)C(C)C)CC1 (stereo not drawn)	-5	-2	2	-2	-7	5
c1ccc(-c2csc(NC3CCCCC3)n2)cc1	3	-5	4	0	0	-4
CCOc1ccc(OC(=O)NC(c2ccccc2)C(Cl)(Cl)Cl)cc1 (stereo not drawn)	26*	-1	1	-1	5	2
Nc1ccc2nc(-c3ccccc3)c(-c3ccccc3)nc2c1	14	5	27*	5	9	9
Clc1ccc(CNc2nc(CN3CCOCC3)nc3scc(-c4ccccc4)c23)cc1	7	-1	33*	-1	-1	9
COc1ccc(C(=O)Nc2ccc(NS(=O)(=O)c3ccccc3)cc2)cc1OC	1	0	33*	-8	2	3
CC(=O)Nc1ccc(NC(=O)COC(=O)c2ccco2)cc1	-3	2	2	0	3	7
COc1cccc(-c2c3c([nH]c(=O)c2C#N)CCc2cc(OC)ccc2-3)c1	.	-1	-1	5	.	.
Cc1csc(NC(=O)c2ccco2)c1C(=O)c1ccccc1	3	3	26*	-1	-7	8
CC(C)(C)c1ccc(C(=O)CC(Sc2ccc(Cl)cc2)C(=O)O)cc1 (stereo not drawn)	83*	-1	3	-1	40*	1
CC(=O)Nc1ccc(Nc2nc(-c3ccccc3)nc3ccccc23)cc1	6	8	28*	3	0	22
CN(C)c1ccc(C(=O)OCC(=O)NCCNC(=O)COC(=O)c2ccc(N(C)C)cc2)cc1	-3	1	5	5	13	15
Cc1cc(NCCN2CCOCC2)n2nc(C)c(-c3ccc(Cl)cc3)c2n1	1	9	28*	15	5	3
COc1ccc(Oc2coc3cc(OC(=O)N4CCOCC4)ccc3c2=O)cc1	-4	3	34*	1	9	-4
C=CCn1c(SCC#N)nc2c(c1=O)C(C)(C)Cc1ccccc1-2	25*	3	5	-2	0	2
NC(=O)CN(c1ccccc1)C1SC(=O)N(Cc2ccccc2)C1=O (stereo not drawn)	13	0	1	5	0	-8
CCc1ccccc1NC(=O)CSc1nnc(-c2cc(C)[nH]n2)n1N	3	1	4	8	-2	9
SMILES	PAFAH1B2 FP inh	Fam108B counter	pPAFAH FP inh	PME-1 inh	PAFAH2 inh	PAFAH1B3 FP inh
O=C(OCC(=O)C12CC3CC(CC(C3)C1)C2)c1ccccn1	25*	-3	-4	7	0	4
COc1cc2c(cc1NC(=O)C(C)NCc1ccccc1)oc1ccccc12 (stereo not drawn)	0	-8	26*	-10	-7	6
N=C1/C(=C/c2ccc(OCc3ccccc3F)cc2)C(=O)N=C2SC(CC(=O)N3CCOCC3)=NN12	10	1	12	0	5	-1
O=C(Nc1ccc(S(=O)(=O)Nc2nccs2)cc1)c1nn(-c2ccc(F)cc2)ccc1=O	1	3	26*	-7	24	7
Cc1cc(C)cc(NC(=O)CS(=O)(=O)c2cccc3nsnc23)c1	7	2	0	1	-14	4
COCC(C)NC(=O)NC1(C(F)(F)F)Oc2ccc(Cl)cc2O1 (stereo not drawn)	25*	-2	-1	-3	2	2
COCCN(CC1CCCN(C2Cc3ccccc3C2)C1)C(=O)CCSC (stereo not drawn)	-2	-1	2	1	18	9
O=C1c2ccccc2C(=O)C2OC12 (stereo not drawn)	.	2	6	7	.	.
CCN(CC)c1ccc(N=C2C(=O)Nc3ccccc32)cc1	0	-1	29*	-6	5	4
CC(=O)Nc1ccc(S(=O)(=O)N2CCN(C(=O)c3ncoc3-c3cccc(F)c3)CC2)cc1	2	-1	0	2	-5	-1
Cc1[nH]nc2c1C(c1ccsc1)C(C#N)=C(N)O2 (stereo not drawn)	11	2	2	1	-4	9
O=C(NC(=S)Nc1cccc(O)c1)C1CCCCC1	2	.	6	.	-8	7
Cc1ccc(C)c(NC(=S)NCCSc2ccc(Cl)cc2)c1	37*	-3	3	3	-5	1
COC(=O)C(NC(=O)c1ccccc1Cl)(Nc1ncc(S(=O)(=O)c2ccc([N+](=O)[O-])cc2)s1)C(F)(F)F (stereo not drawn)	26*	6	2	10	2	6
CC(=O)N/C(=C\c1ccc(F)cc1)C(=O)OCc1ccccc1	2	4	4	8	3	5
Cc1cccc(C(=O)OC(C)CN2C(C)CCCC2C)c1 (stereo not drawn)	1	-4	0	-3	10	6
C=CCN1C(=O)N(c2ccccc2)C(=O)C1CC(=O)Nc1ccc(OC)cc1 (stereo not drawn)	5	-2	2	-2	-1	13
Cc1cc(C)cc(N(CC(=O)Nc2ccc(C(F)(F)F)cc2)S(=O)(=O)c2c(C)[nH]c(=O)[nH]c2=O)c1	3	-2	28*	-6	0	-1
CC(=O)N1CC(C)Sc2ccc(S(=O)(=O)NC(C)c3ccccc3)cc21 (stereo not drawn)	6	1	1	3	-2	3
CCCn1c(N)c(C(=O)CSc2nnc(Cc3cccs3)n2C2CC2)c(=O)n(C)c1=O	3	.	-1	3	0	3
CSCCC(NS(=O)(=O)c1ccc(C)cc1)C(=O)NCC(C)(C)N1CCOCC1 (stereo not drawn)	8	.	3	3	5	3
O=C(Nc1ccc(Br)cc1)c1cccc(S(=O)(=O)Nc2cnc3ccccc3c2)c1	-5	2	27*	-5	3	-1
CCc1ccc(N2CC(C(=O)Nc3ccc4c(c3)OCO4)CC2=O)cc1 (stereo not drawn)	5	.	2	-1	6	5
O=C(/C=C/c1ccccc1)CC(O)(c1ccccc1)C(F)(F)F (stereo not drawn)	55*	-6	2	-3	9	-2
O=Nc1c(O)ccc2cc(S(=O)(=O)O)ccc12	10	.	.	.	4	23
COc1ccc(C2=NOC(C)(c3nnc(-c4ccc(Cl)cc4)o3)C2)cc1 (stereo not drawn)	9	-1	1	-3	13	-1
